The source of these data is publication PMC5892938, “SARNAclust: Semi-automatic detection of RNA protein binding motifs from immunoprecipitation data”.

Over roughly 11,000 sequences, “log2 fold change” has its median near 0.00022; the highest 2% begin near 0.34. Some of the results follow.

The target of the test is GST-SBP-SLBP (stem-loop binding protein) (Homo sapiens, UniProt Q14493 1-270). The test can be described thus: targeted RNA Bind-n-Seq; RBNS binding buffer: 25 mM Tris pH 7.5, 150 mM KCl, 3 mM MgCl2, 0.1% Tween, 0.5 mg/mL BSA, 1 mM DTT; 27 nM protein, 750 pM RNA pool; temperature not stated; high values mean tight binding. The settings on record: protein: recombinant; tags: N-terminal GST and SBP (pGEX6P1-SBP); structured_RNA. In short, it runs like this:
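The GST-SBP-tagged protein was expressed in Rosetta(DE3) pLysS E. coli, glutathione-purified and incubated at 27 nM with 750 pM of a designed, T7-transcribed RNA oligo pool in RBNS binding buffer. Bound RNA was reverse transcribed with a 10-nucleotide barcoded primer, PCR-amplified and sequenced on a MiSeq with 200-cycle paired-end reads. Reads were joined with FLASH, aligned with HISAT2 and collapsed by barcode. The binding signal is the DEseq log2 fold change of read counts per sequence.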
Consider “GGUCACGUCUCAAUCAACUCCCAAAGGUUUUUCUCAGAACCACCCAUCAACAGCUCGCAGUCAAG”, for which the binding signal worked out at 0.402 ± 0.178 log2 fold change.
As for “GGUCACGUCUCAAUCAACUCCCAAAGGUUUUUUUUAGAACCACCCAUCAACAGCUCGCAGUCAAG”, the figure is 0.338 ± 0.169 log2 fold change; as for “GGUCACGUCUCAAUCAACUCCCAAAGGUUUUUUUAAGAGCCACCCAUCAACAGCUCGCAGUCAAG”, 0.54 ± 0.157 log2 fold change.
In the case of “GGUCACGUCUCAAUCAACUCCCAAAGGUUUUUUUUAGAGCCACCCAUCAACAGCUCGCAGUCAAG”, the binding signal is 0.324 ± 0.158 log2 fold change.
In the case of “GGUCACGUCUCAAUCAACUCCCAAAGGCUUUUCUUAGAGCCACCCAUCAACAGCUCGCAGUCAAG”, the binding signal came to 0.496 ± 0.164 log2 fold change.
Take “GGUCACGUCUCAAUCAACUCUAGUCCAGGAGUUUUCUCCUGUUAAUUCAACAGCUCGCAGUCAAG”: the binding signal amounted to 0.331 ± 0.217 log2 fold change.
Next, “GGUCACGUCUCAAUCAACUCAAUCCCAGGAGUUUCCUCCUGCUAACUCAACAGCUCGCAGUCAAG”: 0.303 ± 0.231 log2 fold change.
As for “GGUCACGUCUCAAUCAACUCAUUCCCAGGAGUUUACUCCUGCUAACUCAACAGCUCGCAGUCAAG”, the binding signal is 0.364 ± 0.234 log2 fold change.
Turning to “GGUCACGUCUCAAUCAACUCAUCGUCAGGAGUUUACUCCUGCUAACUCAACAGCUCGCAGUCAAG”, the binding signal was found to be 0.304 ± 0.246 log2 fold change.
Next, “GGUCACGUCUCAAUCAACUCAAUCCCAGGAGUUUUCUCCUGUAAAGUCAACAGCUCGCAGUCAAG”: 0.317 ± 0.231 log2 fold change; “GGUCACGUCUCAAUCAACUCAUCCCCAGGAGUUUACUCCUGUUUAGUCAACAGCUCGCAGUCAAG”: 0.458 ± 0.228 log2 fold change.
Next, “GGUCACGUCUCAAUCAACUCUAUCCCAGGAGUUUCCUCCUGCAUACUCAACAGCUCGCAGUCAAG”: 0.312 ± 0.201 log2 fold change.
In the case of “GGUCACGUCUCAAUCAACUCUAUCCCAGGAGUUUACUCCUGUUUUCUCAACAGCUCGCAGUCAAG”, the binding signal came to 0.399 ± 0.223 log2 fold change.
As for “GGUCACGUCUCAAUCAACUCAUCCUCAGGAGUUUCCUCCUGUUAAGUCAACAGCUCGCAGUCAAG”, the figure is 0.328 ± 0.204 log2 fold change; as for “GGUCACGUCUCAAUCAACUCUUUCCCAGGAGUUUUCUCCUGUUAUGUCAACAGCUCGCAGUCAAG”, 0.376 ± 0.182 log2 fold change; as for “GGUCACGUCUCAAUCAACUCAUCUUCAGGAGUUUACUCCUGCUUAGUCAACAGCUCGCAGUCAAG”, 0.342 ± 0.198 log2 fold change.
As for “GGUCACGUCUCAAUCAACUCAGUCUCAGGAGUUUACUCCUGCUUAUUCAACAGCUCGCAGUCAAG”, the figure is 0.314 ± 0.242 log2 fold change; as for “GGUCACGUCUCAAUCAACUCAUCCUCAGGAGUUUACUCCUGCUUACUCAACAGCUCGCAGUCAAG”, 0.315 ± 0.216 log2 fold change.
Next, “GGUCACGUCUCAAUCAACUCUUCCUCCAGGGAAACCCCUGGUUAACUCAACAGCUCGCAGUCAAG”: 0.443 ± 0.293 log2 fold change.
Consider “GGUCACGUCUCAAUCAACUCUUCGUCCAGGGAAACCCCUGGUUUUCUCAACAGCUCGCAGUCAAG”, for which the binding signal was 0.36 ± 0.292 log2 fold change.
Take “GGUCACGUCUCAAUCAACUCUUCCUCCAGGGAAAACCCUGGUAAACUCAACAGCUCGCAGUCAAG”: the binding signal amounted to 0.339 ± 0.267 log2 fold change.
As for “GGUCACGUCUCAAUCAACUCAAUCUCCAGGGAAACCCCUGGUAAACUCAACAGCUCGCAGUCAAG”, the figure is 0.353 ± 0.274 log2 fold change.
As for “GGUCACGUCUCAAUCAACUCUUCGUCCAGGGAAAACCCUGGUUUUCUCAACAGCUCGCAGUCAAG”, the figure is 0.335 ± 0.277 log2 fold change; as for “GGUCACGUCUCAAUCAACUCUUCGCCCAGGGAAACCCCUGGUAAUCUCAACAGCUCGCAGUCAAG”, 0.384 ± 0.343 log2 fold change.
As for “GGUCACGUCUCAAUCAACUCAGUCUCCAGGGAAACCCCUGGUUUAUUCAACAGCUCGCAGUCAAG”, the figure is 0.458 ± 0.335 log2 fold change; as for “GGUCACGUCUCAAUCAACUCUUCUUCCAGGGAAACCCCUGGUAAUCUCAACAGCUCGCAGUCAAG”, 0.352 ± 0.266 log2 fold change; as for “GGUCACGUCUCAAUCAACUCAGUCCCCAGGGAAAACCCUGGUUUUUUCAACAGCUCGCAGUCAAG”, 0.518 ± 0.357 log2 fold change.
Consider “GGUCACGUCUCAAUCAACUCAGUCCCCAGGGAAACCCCUGGUAUUUUCAACAGCUCGCAGUCAAG”, for which the binding signal came to 0.335 ± 0.368 log2 fold change.
As for “GGUCACGUCUCAAUCAACUCAGUUUCCAGGGAAAUCCCUGGUUUAUUCAACAGCUCGCAGUCAAG”, the figure is 0.33 ± 0.289 log2 fold change; as for “GGUCACGUCUCAAUCAACUCUACUUCCAGGGAAAACCCUGGCAAACUCAACAGCUCGCAGUCAAG”, 0.31 ± 0.258 log2 fold change.
As for “GGUCACGUCUCAAUCAACUCUUCUUCCAGGGAAAACCCUGGCAAACUCAACAGCUCGCAGUCAAG”, the figure is 0.378 ± 0.272 log2 fold change; as for “GGUCACGUCUCAAUCAACUCUAAGGAGGGGGGGAAAACCCCUUUACCCUCAUCAUCAACAGCUCGCAGUCAAG”, 0.486 ± 0.425 log2 fold change.
As for “GGUCACGUCUCAAUCAACUCUAAGGAGGGGGGGAAAACCCCUUUACCCUCACACUCAACAGCUCGCAGUCAAG”, the figure is 0.396 ± 0.454 log2 fold change; as for “GGUCACGUCUCAAUCAACUCUCAGGAGGGGGGGAAAACCCCUUUACCCUCAUCGUCAACAGCUCGCAGUCAAG”, 0.309 ± 0.421 log2 fold change.
Consider “GGUCACGUCUCAAUCAACUCAACUGAGGGGGGGAAAACCCCUUUACCCUCCAAAUCAACAGCUCGCAGUCAAG”, for which the binding signal came out at 0.448 ± 0.446 log2 fold change.
As for “GGUCACGUCUCAAUCAACUCUCCAGAGGGGGGGAAAACCCCUUUACCCUCAACAUCAACAGCUCGCAGUCAAG”, the figure is 0.304 ± 0.431 log2 fold change.
